Among the data in PMC11006913 are binding signal values, retold here.

Common to all, as to assay: PBM; 200 nM protein, PBS
What all share (details): dsDNA, one strand shown

The target of test [1] is HESX1 (Homo sapiens, UniProt Q9UBX0 95-180, R165K).
The target in test [2] is HESX1 (Homo sapiens, UniProt Q9UBX0 95-180).
Test [3] addresses MSX2 (Homo sapiens, UniProt P35548 130-214, R199I).
For test [4], the target named is HESX1 (Homo sapiens, UniProt Q9UBX0 95-180, R109Q).
For test [5], the target named is HESX1 (Homo sapiens, UniProt Q9UBX0 95-180, P111T).
Test [6] has as its target MSX2 (Homo sapiens, UniProt P35548 130-214, F161Y).
Test [7] concerns the target HESX1 (Homo sapiens, UniProt Q9UBX0 95-180, F115L).
The target of test [8] is ALX4 (Homo sapiens, UniProt Q9H161 200-286).
In test [9] the target is PRRX1 (Homo sapiens, UniProt P54821 80-166, F113S).
For test [10], the target named is ALX4 (Homo sapiens, UniProt Q9H161 200-286, Q225E).
Test [11] deals with ALX1 (Homo sapiens, UniProt Q15699 118-204, L144V).
Test [12] concerns the target ALX1 (Homo sapiens, UniProt Q15699 118-204, L144R).
The target in test [13] is PROP1 (Homo sapiens, UniProt O75360 56-141).
For test [14], the target named is PROP1 (Homo sapiens, UniProt O75360 56-141, R99H).
The next test deals with ALX3 (Homo sapiens, UniProt O95076 139-225, L168Q).
For test [15], the target named is PROP1 (Homo sapiens, UniProt O75360 56-141, F88S).
Test [16] has as its target ALX1 (Homo sapiens, UniProt Q15699 118-204).
Test [17] has as its target PRRX1 (Homo sapiens, UniProt P54821 80-166).

HESX1 (Homo sapiens, UniProt Q9UBX0 95-180), sequence (Q9UBX0 95-180): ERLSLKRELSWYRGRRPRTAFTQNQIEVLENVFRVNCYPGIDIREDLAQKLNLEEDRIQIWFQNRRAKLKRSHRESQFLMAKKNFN
HESX1 (Homo sapiens, UniProt Q9UBX0 95-180, R109Q), sequence (Q9UBX0 95-180 R109Q): as the sequence (Q9UBX0 95-180) above, with R15Q counted along it
HESX1 (Homo sapiens, UniProt Q9UBX0 95-180, P111T), sequence (Q9UBX0 95-180 P111T): as the sequence (Q9UBX0 95-180) above, with P17T counted along it
HESX1 (Homo sapiens, UniProt Q9UBX0 95-180, R165K), sequence (Q9UBX0 95-180 R165K): as the sequence (Q9UBX0 95-180) above, with R71K counted along it
HESX1 (Homo sapiens, UniProt Q9UBX0 95-180, F115L), sequence (Q9UBX0 95-180 F115L): as the sequence (Q9UBX0 95-180) above, with F21L counted along it
PRRX1 (Homo sapiens, UniProt P54821 80-166), sequence (P54821 80-166): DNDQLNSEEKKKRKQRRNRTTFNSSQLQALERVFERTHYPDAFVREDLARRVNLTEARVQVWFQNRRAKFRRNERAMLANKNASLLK
PRRX1 (Homo sapiens, UniProt P54821 80-166, F113S), sequence (P54821 80-166 F113S): as the sequence (P54821 80-166) above, with F34S counted along it
ALX1 (Homo sapiens, UniProt Q15699 118-204), sequence (Q15699 118-204): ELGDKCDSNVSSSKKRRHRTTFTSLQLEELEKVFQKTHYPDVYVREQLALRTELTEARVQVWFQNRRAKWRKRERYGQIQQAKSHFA
MSX2 (Homo sapiens, UniProt P35548 130-214, F161Y), sequence (P35548 130-214 F161Y): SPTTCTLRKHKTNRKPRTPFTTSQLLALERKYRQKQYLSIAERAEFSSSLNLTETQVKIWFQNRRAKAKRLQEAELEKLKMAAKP
ALX1 (Homo sapiens, UniProt Q15699 118-204, L144R), sequence (Q15699 118-204 L144R): as the sequence (Q15699 118-204) above, with L27R counted along it
ALX4 (Homo sapiens, UniProt Q9H161 200-286), sequence (Q9H161 200-286): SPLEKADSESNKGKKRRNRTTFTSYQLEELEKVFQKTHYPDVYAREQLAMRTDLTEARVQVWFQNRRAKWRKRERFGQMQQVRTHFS
MSX2 (Homo sapiens, UniProt P35548 130-214, R199I), sequence (P35548 130-214 R199I): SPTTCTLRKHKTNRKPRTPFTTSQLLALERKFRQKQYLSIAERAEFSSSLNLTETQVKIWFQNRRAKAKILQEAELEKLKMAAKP
PROP1 (Homo sapiens, UniProt O75360 56-141, F88S), sequence (O75360 56-141 F88S): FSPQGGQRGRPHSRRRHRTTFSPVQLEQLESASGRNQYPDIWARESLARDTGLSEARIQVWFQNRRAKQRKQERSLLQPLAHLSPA
ALX4 (Homo sapiens, UniProt Q9H161 200-286, Q225E), sequence (Q9H161 200-286 Q225E): as the sequence (Q9H161 200-286) above, with Q26E counted along it
PROP1 (Homo sapiens, UniProt O75360 56-141, R99H), sequence (O75360 56-141 R99H): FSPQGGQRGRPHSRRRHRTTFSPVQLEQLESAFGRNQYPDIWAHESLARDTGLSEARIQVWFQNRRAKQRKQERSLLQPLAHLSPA
PROP1 (Homo sapiens, UniProt O75360 56-141), sequence (O75360 56-141): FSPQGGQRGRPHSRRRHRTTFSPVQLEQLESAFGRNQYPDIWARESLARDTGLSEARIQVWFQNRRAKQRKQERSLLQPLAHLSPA
ALX1 (Homo sapiens, UniProt Q15699 118-204, L144V), sequence (Q15699 118-204 L144V): as the sequence (Q15699 118-204) above, with L27V counted along it
ALX3, sequence (O95076 139-225 L168Q): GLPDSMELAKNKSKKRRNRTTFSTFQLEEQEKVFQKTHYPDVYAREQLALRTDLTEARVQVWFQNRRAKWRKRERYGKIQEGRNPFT

As for GAACCCCC, the binding signal is 6.29 upbm affinity estimate (log intensity, higher = more binding, comparable within an allelic series) in the test with HESX1 [1]; 6.26 upbm affinity estimate (log intensity, higher = more binding, comparable within an allelic series) with HESX1 [2]; 9.43 upbm affinity estimate (log intensity, higher = more binding, comparable within an allelic series) in the test with MSX2 [3]; 6.37 upbm affinity estimate (log intensity, higher = more binding, comparable within an allelic series) with HESX1 [4]; 6.38 upbm affinity estimate (log intensity, higher = more binding, comparable within an allelic series) with HESX1 [5]; 9.53 upbm affinity estimate (log intensity, higher = more binding, comparable within an allelic series) in the test with MSX2 [6]. In addition, in the test with HESX1 [7], the binding signal is 6.35 upbm affinity estimate (log intensity, higher = more binding, comparable within an allelic series).

As to AATTATCT, the binding signal with HESX1 [1] was 11.8 upbm affinity estimate (log intensity, higher = more binding, comparable within an allelic series); with ALX4 [8], 13.6 upbm affinity estimate (log intensity, higher = more binding, comparable within an allelic series); with PRRX1 [9], 11.2 upbm affinity estimate (log intensity, higher = more binding, comparable within an allelic series); in the test with ALX4 [10], 12.7 upbm affinity estimate (log intensity, higher = more binding, comparable within an allelic series); with HESX1 [2], 11.8 upbm affinity estimate (log intensity, higher = more binding, comparable within an allelic series); with MSX2 [3], 12.3 upbm affinity estimate (log intensity, higher = more binding, comparable within an allelic series). Besides, the binding signal with ALX1 [11] is 11.6 upbm affinity estimate (log intensity, higher = more binding, comparable within an allelic series); with ALX1 [12], 11.3 upbm affinity estimate (log intensity, higher = more binding, comparable within an allelic series); with PROP1 [13] it was 11.1 upbm affinity estimate (log intensity, higher = more binding, comparable within an allelic series); in the test with HESX1 [4] it was 8.47 upbm affinity estimate (log intensity, higher = more binding, comparable within an allelic series); in the test with PROP1 [14] it was 10.8 upbm affinity estimate (log intensity, higher = more binding, comparable within an allelic series); with ALX3, 10.3 upbm affinity estimate (log intensity, higher = more binding, comparable within an allelic series). Further, the binding signal is 10.2 upbm affinity estimate (log intensity, higher = more binding, comparable within an allelic series) with HESX1 [5]; 7.79 upbm affinity estimate (log intensity, higher = more binding, comparable within an allelic series) with PROP1 [15]; 13 upbm affinity estimate (log intensity, higher = more binding, comparable within an allelic series) with MSX2 [6]; 7.77 upbm affinity estimate (log intensity, higher = more binding, comparable within an allelic series) with HESX1 [7]; 12.1 upbm affinity estimate (log intensity, higher = more binding, comparable within an allelic series) with ALX1 [16]; 13.2 upbm affinity estimate (log intensity, higher = more binding, comparable within an allelic series) with PRRX1 [17].

As for ACGGAAGG, the binding signal with HESX1 [1] is 6.5 upbm affinity estimate (log intensity, higher = more binding, comparable within an allelic series); in the test with PRRX1 [9], 9.38 upbm affinity estimate (log intensity, higher = more binding, comparable within an allelic series); with HESX1 [2], 6.36 upbm affinity estimate (log intensity, higher = more binding, comparable within an allelic series); with ALX1 [11] it was 6.56 upbm affinity estimate (log intensity, higher = more binding, comparable within an allelic series); in the test with ALX1 [12], 6.44 upbm affinity estimate (log intensity, higher = more binding, comparable within an allelic series); with HESX1 [4], 6.53 upbm affinity estimate (log intensity, higher = more binding, comparable within an allelic series). Also, the binding signal was 6.63 upbm affinity estimate (log intensity, higher = more binding, comparable within an allelic series) with HESX1 [5]; 6.5 upbm affinity estimate (log intensity, higher = more binding, comparable within an allelic series) in the test with HESX1 [7]; 6.35 upbm affinity estimate (log intensity, higher = more binding, comparable within an allelic series) with ALX1 [16]; 9.17 upbm affinity estimate (log intensity, higher = more binding, comparable within an allelic series) with PRRX1 [17].

For ATTATTTG, the binding signal is 8.97 upbm affinity estimate (log intensity, higher = more binding, comparable within an allelic series) in the test with HESX1 [1] and 8.9 upbm affinity estimate (log intensity, higher = more binding, comparable within an allelic series) with HESX1 [2].

On to CCGAGGCC, for which the binding signal with HESX1 [1] was 6.48 upbm affinity estimate (log intensity, higher = more binding, comparable within an allelic series); with HESX1 [2], 6.46 upbm affinity estimate (log intensity, higher = more binding, comparable within an allelic series); with PROP1 [13], 6.73 upbm affinity estimate (log intensity, higher = more binding, comparable within an allelic series); with HESX1 [4], 6.41 upbm affinity estimate (log intensity, higher = more binding, comparable within an allelic series); with PROP1 [14], 6.78 upbm affinity estimate (log intensity, higher = more binding, comparable within an allelic series); in the test with HESX1 [5], 6.44 upbm affinity estimate (log intensity, higher = more binding, comparable within an allelic series). Also, the binding signal was 6.47 upbm affinity estimate (log intensity, higher = more binding, comparable within an allelic series) with PROP1 [15] and 6.42 upbm affinity estimate (log intensity, higher = more binding, comparable within an allelic series) in the test with HESX1 [7].

Regarding GCCGGCGA, the binding signal with HESX1 [1] is 6.47 upbm affinity estimate (log intensity, higher = more binding, comparable within an allelic series); with PRRX1 [9], 9.26 upbm affinity estimate (log intensity, higher = more binding, comparable within an allelic series); with HESX1 [2], 6.42 upbm affinity estimate (log intensity, higher = more binding, comparable within an allelic series); with HESX1 [4] it was 6.45 upbm affinity estimate (log intensity, higher = more binding, comparable within an allelic series); with HESX1 [5], 6.41 upbm affinity estimate (log intensity, higher = more binding, comparable within an allelic series); in the test with HESX1 [7], 6.43 upbm affinity estimate (log intensity, higher = more binding, comparable within an allelic series). Further, the binding signal with PRRX1 [17] is 9.42 upbm affinity estimate (log intensity, higher = more binding, comparable within an allelic series).

Consider AGGGTATA, for which the binding signal was 7.35 upbm affinity estimate (log intensity, higher = more binding, comparable within an allelic series) in the test with HESX1 [1] and 7.42 upbm affinity estimate (log intensity, higher = more binding, comparable within an allelic series) with HESX1 [2].

Take AATTGAGT: the binding signal was 9.4 upbm affinity estimate (log intensity, higher = more binding, comparable within an allelic series) with HESX1 [1] and 9.59 upbm affinity estimate (log intensity, higher = more binding, comparable within an allelic series) in the test with HESX1 [2].

Regarding AATGAGAG, the binding signal with HESX1 [1] is 7.5 upbm affinity estimate (log intensity, higher = more binding, comparable within an allelic series); with HESX1 [2], 7.55 upbm affinity estimate (log intensity, higher = more binding, comparable within an allelic series).

Consider CTCTCCAG, for which the binding signal in the test with HESX1 [1] was 6.3 upbm affinity estimate (log intensity, higher = more binding, comparable within an allelic series); with ALX4 [8], 7.91 upbm affinity estimate (log intensity, higher = more binding, comparable within an allelic series); with ALX4 [10] it was 7.91 upbm affinity estimate (log intensity, higher = more binding, comparable within an allelic series); with HESX1 [2] it was 6.32 upbm affinity estimate (log intensity, higher = more binding, comparable within an allelic series); with HESX1 [4], 6.51 upbm affinity estimate (log intensity, higher = more binding, comparable within an allelic series); with HESX1 [5] it was 6.4 upbm affinity estimate (log intensity, higher = more binding, comparable within an allelic series). Besides, the binding signal with HESX1 [7] was 6.42 upbm affinity estimate (log intensity, higher = more binding, comparable within an allelic series).
